Among the data in PubChem BioAssay AID652154 (Broad Institute, 2013) are inhibition values, retold here.

The whole screen tested about 360,000 compounds, of which about 4,200 (1.2%) were called active. The sample holds actives, similar compounds and a random draw of the others, so the mix is not that of the screen.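 Rule for the calls: active = mean replicate inhibition at least 60% with every replicate also reaching 60%; inconclusive = only one of the two criteria is met; inactive = mean below 60% and not all replicates reaching 60%.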

A short description of the assay: inhibitors of PAX8-driven TPO luciferase reporter, primary screen, RMG-I cells, single concentration (AID 652154).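 Note: luciferase light reporting Pax8 driven TPO promoter activity; plate controls were median of neutral control wells for no effect and mitoxantrone controls for full effect.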 To be noted: SteadyGlo, 24 h, at 12.6 µM, active compounds read high. For orientation: A reporter such as luciferase makes a cellular process visible.
As usually defined, the inhibition is the drop in the measured response relative to a control, in per cent. In the case of `C[C@H](CO)N1C[C@H](C)[C@@H](CN(C)Cc2ccncc2)Oc2ccc(NS(=O)(=O)c3ccc(Cl)cc3)cc2CC1=O`, the inhibition was 20.9% (inactive).

Consider `Cc1ccc(-c2csc(NC(=O)C3=COCCO3)n2)cc1C`, for which the inhibition was -109% (inactive).

Turning to `C[C@H]1CCCCO[C@@H](CN(C)Cc2ccc3c(c2)OCO3)[C@@H](C)CN([C@@H](C)CO)C(=O)c2cc(NC(=O)Nc3ccc(F)cc3)ccc2O1`, the inhibition was 87.4% (active). As for `O=c1[nH]c2cccnc2n(CCNc2ncc(C(F)(F)F)cc2Cl)c1=O`, the figure is -4.25% (inactive); as for `C[C@@H]1CN([C@@H](C)CO)S(=O)(=O)c2ccc(C#Cc3ccccc3)cc2O[C@@H]1CN(C)C(=O)Nc1ccccc1`, 3.61% (inactive).

For `COCC(=O)Nc1ccc2c(c1)OC[C@H](C)N(C(=O)COC)C[C@@H](C)[C@H](OC)CN(C)C2=O`, the inhibition was -25.8% (inactive).

Turning to `CC[C@]1(O)C[C@@H]2CN(CCc3c([nH]c4ccccc34)[C@@](C(=O)OC)(c3cc4c(cc3OC)N(C)[C@H]3[C@@](O)(C(=O)OC)[C@H](OC(C)=O)[C@]5(CC)C=CCN6CC[C@]43[C@@H]65)C2)C1`, the inhibition was 94.6% (active).

For `C[C@@H]1CN([C@H](C)CO)C(=O)Cc2cc(NC(=O)CCN3CCOCC3)ccc2O[C@@H]1CN(C)S(C)(=O)=O`, the inhibition is -16.5% (inactive). Regarding `C[C@H](CO)N1C[C@H](C)[C@@H](CN(C)C)OCCCC[C@H](C)Oc2ccc(NC(=O)C3CCCCC3)cc2C1=O`, the inhibition is -11.4% (inactive). As for `C[C@@H](O)C#Cc1ccc([C@@H]2[C@H]3CN(S(=O)(=O)c4ccccc4)CCCCN3[C@H]2CO)cc1`, the figure is -13.8% (inactive); as for `COc1ccc(C#Cc2ccc([C@@H]3[C@H](CO)N4C(=O)CN(C(C)=O)C[C@@H]34)cc2)cc1`, -10.2% (inactive); as for `C[C@H](CO)N1C[C@H](C)[C@@H](CN(C)Cc2ccc(Oc3ccccc3)cc2)Oc2ccc(NS(=O)(=O)c3ccc(F)cc3)cc2CC1=O`, 78.6% (active). As for `CC(=O)c1cccc(-c2cnc3c(NC=O)cc(-c4cccc(C(=O)N(C)C)c4)cn23)c1`, the figure is 12.7% (inactive). As for `O=C(C1CCC1)N1CCCCN2[C@H](C1)[C@@H](c1ccc(C#CC3CCCC3)cc1)[C@@H]2CO`, the figure is 36.8% (inactive); as for `C[C@@H]1CN([C@@H](C)CO)C(=O)c2cc(-c3cncnc3)cnc2O[C@H]1CN(C)Cc1cncnc1`, -3.91% (inactive); as for `CCCCCc1c(-c2cccc(Br)c2)ncn1CCc1ccccc1OC`, 9.05% (inactive). Regarding `O=C(CC1CC1)N1CC[C@@H]2[C@H](CO)Nc3ccc(-c4ccc(F)cc4)cc3[C@@H]21`, the inhibition was 14% (inactive). As for `CN(C)C(=O)c1ccc(-c2ccc([C@H]3[C@H](CO)N4C(=O)CN(C(=O)C5CCCC5)C[C@@H]34)cc2)cc1`, the figure is -16.1% (inactive); as for `O=S(=O)([N-]c1nc2ccccc2nc1-[n+]1ccc(Cc2ccccc2)cc1)c1ccc(Br)s1`, 70.9% (active); as for `COCC(=O)Nc1ccc2c(c1)OC[C@@H](C)N(C(=O)CC1CC1)C[C@@H](C)[C@@H](OC)CN(C)C2=O`, -0.715% (inactive).

`O=C(C[C@@H]1CC[C@@H]2[C@H](COC[C@H](O)CN2C(=O)c2ccncc2)O1)NCc1cc(F)cc(F)c1`: the inhibition is -12.3% (inactive).

Turning to `Cc1ccnc(NC(=O)C2CCN(S(=O)(=O)c3c(C)c(C)cc(C)c3C)CC2)c1`, the inhibition is 74.9% (active). As to `CS(=O)(=O)Nc1cccc(-c2cn3ccccc3n2)c1`, the inhibition was -44.1% (inactive).

Take `C[C@H](CO)N1C[C@H](C)[C@@H](CN(C)C(=O)Nc2ccnc(N3CCOCC3)c2)OCc2ccccc2-c2ccccc2C1=O`: the inhibition is -26.9% (inactive). In the case of `CC(C)NC(=O)N1C[C@@H]2[C@H](c3ccccc31)[C@H](CO)N2C(=O)c1ccccn1`, the inhibition is -13.7% (inactive). In the case of `COc1ccccc1CCn1cnc(-c2ccccc2)c1C(C)C` it was 14.5% (inactive). Take `C=CCC[C@H](Cc1ccc(F)cc1)C(=O)OC[C@H](C)NC(=O)[C@H](CC=C)CC(=O)N(CCO)Cc1ccccc1`: the inhibition was 23.7% (inactive).

`C[C@@H]1CN([C@H](C)CO)C(=O)c2cc(NC(=O)Nc3ccc4c(c3)OCO4)ccc2O[C@@H](C)CCCCO[C@@H]1CN(C)Cc1ccc2c(c1)OCO2`: the inhibition was 25.2% (inactive). Consider `O=C(C1CCC1)N1C[C@H]2[C@@H](c3ccccc31)[C@@H](CO)N2C(=O)c1ccccc1F`, for which the inhibition is 5.48% (inactive). As for `S=c1[nH]nc(-c2cccnc2)n1/N=C/C(Cl)=C\c1ccccc1`, the figure is 72.4% (active); as for `C[C@@H]1CN([C@H](C)CO)C(=O)Cc2cc(NC(=O)CCN3CCOCC3)ccc2O[C@H]1CN(C)Cc1ccncc1`, -2.37% (inactive). In the case of `C[C@H](CO)N1C[C@H](C)[C@@H](CN(C)Cc2ccccn2)Oc2ncc(C3=CCCC3)cc2C1=O` it was -41% (inactive); in that of `COc1ccc(CN2C(=O)C(CC(=O)NCCCCc3ccccc3)CC(C(=O)N3CCOCC3)=C2C)cc1` (stereo not given), 91.4% (active).

In the case of `CCCNC(=O)N1[C@@H]2c3ccc(-c4ccccc4OC)c(=O)n3C[C@H]1[C@H](CO)[C@H]2C(=O)N(C)C`, the inhibition was -4.26% (inactive). In the case of `CC[n+]1cc(C)ccc1/C=C/c1ccc(N(C)C)cc1` it was 86.7% (active). In the case of `C[C@H]1CN([C@@H](C)CO)C(=O)Cc2cc(NS(=O)(=O)c3ccc(F)cc3)ccc2O[C@H]1CN(C)Cc1ccc(C(F)(F)F)cc1` it was -55.2% (inactive); in that of `O=C(C[C@H]1CC[C@H]2[C@@H](COC[C@@H](O)CN2CCC(F)(F)F)O1)NCc1ccc2c(c1)OCO2`, -15.5% (inactive). As to `CO[C@H]1O[C@H](CO)[C@@H](OC(=O)Nc2ccccc2-c2ccccc2)[C@H](OC(=O)Nc2ccccc2)[C@H]1OC(=O)Nc1ccccc1`, the inhibition was 80% (active). `COC(=O)Cn1c(O)c(N=NC(=O)OC)c2ccccc21`: the inhibition is 8.64% (inactive). In the case of `Cc1ccc(C(=O)N2CCN(S(=O)(=O)N3CCOCC3)CC2)cc1`, the inhibition was -3.97% (inactive).

For `COc1ccc(S(=O)(=O)Nc2ccc3c(c2)C(=O)N([C@@H](C)CO)C[C@H](C)[C@H](CN(C)S(=O)(=O)c2ccc(F)cc2)OCCCC[C@@H](C)O3)cc1`, the inhibition was 34% (inactive). As to `COc1cccc(-c2ccc([C@@H]3[C@@H](CO)N(C(=O)c4ccccn4)[C@H]3C#N)cc2)c1`, the inhibition was -77.2% (inactive).

As to `COc1ccc(C(C#N)=C2C=CC(=NO)c3ccccc32)cc1`, the inhibition was 70.5% (active). As for `C[C@H]1CN([C@@H](C)CO)C(=O)c2ccccc2-c2ccccc2CO[C@H]1CN(C)S(=O)(=O)c1ccccc1C#N`, the figure is -18.2% (inactive); as for `O=C(C[C@H]1C=C[C@H](NC(=O)Nc2ccccc2F)[C@@H](CO)O1)NCc1ccc(Cl)cc1`, -8.13% (inactive). For the compound `Cc1ccc(S(=O)(=O)N(C)C[C@@H]2Oc3cc(C4=CCCC4)ccc3S(=O)(=O)N([C@@H](C)CO)C[C@@H]2C)cc1`, the inhibition is 36.4% (inactive). Regarding `CC1(C)CC(N2CCN(C(c3ccccc3)c3ccccc3)CC2)=CC(=[N+]2CCCCC2)C1`, the inhibition is 94.1% (active). For `COc1ccc(NC(=O)Nc2ccc3c(c2)C(=O)N([C@H](C)CO)C[C@@H](C)[C@H](CN(C)Cc2ccc(Cl)c(Cl)c2)OCCCC[C@@H](C)O3)cc1`, the inhibition is 57.5% (inactive). Take `CN(C)C(=O)c1cccc(-c2ccc([C@H]3[C@@H](CO)N4C(=O)CN(C(=O)C5CC5)C[C@@H]34)cc2)c1`: the inhibition is -11.3% (inactive).

With `CCOC(=O)C1CCN(S(=O)(=O)c2ccc3c(c2)N(C(C)=O)CCO3)CC1`, the inhibition was 8.01% (inactive).
